Assay [1] concerns the target Transcription factor E2F1 (Homo sapiens) (UniProt Q01094). The assay can be described thus: ATG_E2F_CIS: Attagene CIS-FACTORIAL HepG2 Assay for human E2F Transcription Factor 1 (AID 2282935). The settings on record: HepG2 Attagene cis-reporter, E2F reporter RNA transcripts; actives raise or lower the signal. In short, it runs like this:
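In this cis-factorial format, endogenous factor activity drives transfected reporters in HepG2; transcripts collected at 24 h are quantified by fluorescence after RT-PCR and capillary separation.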

The nature of assay [2]: ATG_E_Box_CIS: Attagene CIS-FACTORIAL HepG2 Assay for human Enhancer Box (E-box) (AID 2282936). The settings on record: HepG2 E-box cis-reporter transcription, actives raise or lower the signal. In short, it runs like this: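 Measured 24 h post-dosing in HepG2 cells transfected with multiple cis-regulated reporter units, signal being reporter mRNA induction detected by fluorescent RT-PCR with capillary electrophoresis; gain or loss fitted against DMSO.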

Assay [3] can be described thus: ATG_M_61_CIS: Attagene CIS-FACTORIAL HepG2 Assay for M61 Transcription Factor (Internal Marker) (AID 2282937). The settings on record: HepG2 Attagene CIS-FACTORIAL M61 internal marker reporter; actives raise or lower the signal. The gist of the method:
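Multiplexed reporter mRNA assay, HepG2 human hepatoma cells, 24 h treatment. Signal: FAM-labelled, HpaI-digested RT-PCR fragments by CE. Fit: bidirectional, baseline DMSO.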

Assay [4] is described as follows: ATG_EGR_CIS: Attagene CIS-FACTORIAL HepG2 Assay for human Early Growth Response 1 (EGR1) (AID 2282938). As to conditions: HepG2 Attagene CIS-FACTORIAL EGR reporter mRNA; actives raise or lower the signal. In short, it runs like this:
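Multiplexed cis-reporter system in human hepatoma HepG2 cells, transiently transfected. Cells are dosed for 24 h; reporter transcripts are amplified, fluorescently tagged and sized by capillary electrophoresis, with DMSO as negative control.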

A short description of assay [5]: ATG_M_19_CIS: Attagene CIS-FACTORIAL HepG2 Assay for M19 Transcription Factor (Internal Marker) (AID 2282939). As to conditions: HepG2 Attagene CIS-FACTORIAL M19 internal marker reporter; actives raise or lower the signal. In short, it runs like this:
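In this multiplexed cell assay, transiently transfected HepG2 reporter units report endogenous transcription-factor activity; after 24 hours of treatment, labelled reporter cDNA fragments are quantified by capillary electrophoresis and fitted bidirectionally against DMSO.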

Assay [6] in a line: ATG_ERE_CIS: Attagene CIS-FACTORIAL HepG2 Assay for Estrogen Response Element (ERE) (AID 2282940). The settings on record: HepG2 ERE cis-reporter, Attagene RNA transcript; actives raise or lower the signal. The gist of the method:
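Measuring endogenous transcription factor output, the assay doses transfected HepG2 cells for 24 hours and quantifies reporter transcripts by fluorescent RT-PCR and capillary electrophoresis, with DMSO as baseline.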

Assay [7] in a line: ATG_Ets_CIS: Attagene CIS-FACTORIAL HepG2 Assay for human Erythroblast Transformation Specific (ETS) (AID 2282941). As to conditions: HepG2 ETS cis-reporter transcription, actives raise or lower the signal. In short, it runs like this:
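Multiplexed reporter transcript profiling: HepG2, 24 h treatment, total RNA to cDNA, PCR, 6-FAM labelling, HpaI cut, capillary electrophoresis. Gain- or loss-of-signal fitted against DMSO.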

Assay [8] addresses Hepatocyte nuclear factor 3-beta (Homo sapiens) (UniProt Q9Y261). The assay can be described thus: ATG_FoxA2_CIS: Attagene CIS-FACTORIAL HepG2 Assay for human Forkhead box A2 (FOXA2) (AID 2282942). As to conditions: HepG2 cis-reporter transcription factor activity, 24 h; actives raise or lower the signal. The gist of the method:
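Multiplexed cis-element reporter assay in transiently transfected HepG2. Twenty-four hours post-dosing, RNA was reverse-transcribed, amplified, FAM-labelled, HpaI-digested and separated by CE. Activity gain or loss relative to DMSO.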

Assay [9] can be described thus: ATG_FoxO_CIS: Attagene CIS-FACTORIAL HepG2 Assay for human Forkhead box O (FoxO) (AID 2282943). The settings on record: HepG2 Attagene cis-reporter, FoxO element, mRNA; actives raise or lower the signal. The gist of the method: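 24 h chemical exposure, HepG2 with transient cis-MRTU transfection. RNA extraction, oligo(dT) RT, reporter-specific PCR, primer-extension labelling, HpaI digestion, CE fragment analysis; bidirectional fit, DMSO baseline.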

Assay [10] is described as follows: ATG_GATA_CIS: Attagene CIS-FACTORIAL HepG2 Assay for human GATA Binding Protein (AID 2282944). As to conditions: HepG2 GATA cis-element reporter, Attagene multiplex mRNA; actives raise or lower the signal. In short, it runs like this:
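Measures endogenous transcription factor-driven reporter mRNA in HepG2 cells transiently carrying cis-regulated constructs. 24 h dosing; RNA via oligo(dT) reverse transcription, PCR, HpaI digestion, capillary electrophoresis; fitted relative to DMSO.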

The structures appear in SMILES notation. Calls of active or inactive are those of the source. Rule for the calls: active = hit-call score of the fitted dose curve at least 0.9, where 1 is the maximum; inactive = score below 0.9.

The text below walks through data of PubChem BioAssay (EPA / NIEHS).

Broadly, the AC50 is the midpoint of the concentration-response curve, whichever way the signal moves.

Chain of Transcription factor E2F1 (Homo sapiens) (Q01094 whole entry, looked up): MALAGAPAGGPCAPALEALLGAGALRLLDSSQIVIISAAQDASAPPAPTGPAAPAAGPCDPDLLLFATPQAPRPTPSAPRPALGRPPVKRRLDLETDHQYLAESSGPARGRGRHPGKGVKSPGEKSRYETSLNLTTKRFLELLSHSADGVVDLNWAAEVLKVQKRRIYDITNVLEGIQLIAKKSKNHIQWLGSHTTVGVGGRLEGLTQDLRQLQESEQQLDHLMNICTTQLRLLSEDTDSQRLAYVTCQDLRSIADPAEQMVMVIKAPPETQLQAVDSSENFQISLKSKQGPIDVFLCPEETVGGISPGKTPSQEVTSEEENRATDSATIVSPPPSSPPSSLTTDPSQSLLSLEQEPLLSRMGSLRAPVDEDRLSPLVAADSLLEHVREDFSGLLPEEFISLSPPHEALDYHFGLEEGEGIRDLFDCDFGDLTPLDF
Chain of Hepatocyte nuclear factor 3-beta (Homo sapiens) (Q9Y261 whole entry, looked up): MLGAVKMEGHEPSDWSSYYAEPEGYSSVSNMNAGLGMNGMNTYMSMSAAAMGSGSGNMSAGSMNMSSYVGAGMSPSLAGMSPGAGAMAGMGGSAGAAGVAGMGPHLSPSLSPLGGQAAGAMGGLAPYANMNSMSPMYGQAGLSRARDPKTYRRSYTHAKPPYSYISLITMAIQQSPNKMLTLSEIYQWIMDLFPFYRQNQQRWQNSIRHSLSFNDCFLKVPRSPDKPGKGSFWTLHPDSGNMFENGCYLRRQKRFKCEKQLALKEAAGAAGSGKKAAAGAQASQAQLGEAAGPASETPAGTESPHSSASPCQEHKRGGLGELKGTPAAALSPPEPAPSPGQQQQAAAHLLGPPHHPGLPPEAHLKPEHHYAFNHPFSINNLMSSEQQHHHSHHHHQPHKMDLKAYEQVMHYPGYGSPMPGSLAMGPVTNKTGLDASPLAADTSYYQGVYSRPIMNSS

With `CN(C)C(=S)SSC(=S)N(C)C`, the compound was called inactive in assay [1], in assay [2], in [3], in assay [4], in assay [5] and in assay [6]. In addition, the compound was called inactive in assay [7], in [8], in assay [9] and in assay [10].

`CCON=C(CC)C1=C(O)CC(c2c(C)cc(C)cc2C)CC1=O` (centres undefined): the compound was called inactive in assay [1], in assay [2], in assay [3], in assay [4], in assay [5] and in assay [6]. The compound was called inactive in [7], in [8], in [9] and in assay [10].

With `Cc1c(F)c(F)c(COC(=O)C2C(/C=C(\Cl)C(F)(F)F)C2(C)C)c(F)c1F` (centres undefined), the result in assay [1], in [2], in assay [3], in [4], in assay [5] and in assay [6] was inactive. Moreover, the compound was called inactive in assay [7], in assay [8], in assay [9] and in [10].

Turning to `C=CCC1=C(C)[C@@H](OC(=O)[C@@H]2[C@@H](C=C(C)C)C2(C)C)CC1=O`, the compound was classed as inactive in assay [1], in assay [2], in assay [3], in assay [4], in assay [5] and in assay [6]. Besides, the call in assay [7], in [8], in [9] and in [10] was inactive.

`O=C(O)c1nc(Cl)ccc1Cl`: the call in [1], in [2], in assay [3], in assay [4], in assay [5] and in assay [6] was inactive. Also, the compound was called inactive in assay [7], in [8], in assay [9] and in assay [10].

As for `COC(=O)C(C)Oc1ccc(Oc2ccc(Cl)cc2Cl)cc1` (centres undefined), the call in assay [1], in assay [2], in assay [3], in assay [4], in assay [5] and in [7] was inactive. Further, the result in [8], in assay [9] and in assay [10] was inactive.

Consider `CCNc1nc(Cl)nc(NCC)n1`, for which the outcome in assay [1], in assay [2], in [3], in [4], in assay [5] and in assay [6] was inactive. In addition, the outcome in assay [7], in [8], in [9] and in assay [10] was inactive.

Consider `O=C(O)COc1nc(Cl)c(Cl)cc1Cl`, for which the compound was classed as inactive in [1], in assay [2], in [3], in [4], in assay [5] and in [6]. Further, the outcome in assay [7], in assay [8], in [9] and in assay [10] was inactive.

Consider `Cc1cc(Cl)ccc1OCC(=O)O`, for which the compound was classed as inactive in assay [1], in assay [2], in assay [3], in assay [4], in assay [5] and in [6]. The result in [7], in assay [8], in assay [9] and in assay [10] was inactive.

With `CCOc1cc(Oc2ccc(C(F)(F)F)cc2Cl)ccc1[N+](=O)[O-]`, the compound was called inactive in assay [1], in [2], in assay [3], in assay [4], in assay [5] and in [7]. Besides, the outcome in [8], in assay [9] and in [10] was inactive. For the same compound, in [6], the concentration at half-maximal activity (AC50) was 13.1 µM (active).

Regarding `COc1nc(C)nc(NC(=O)NS(=O)(=O)c2ccccc2CCC(F)(F)F)n1`, the compound was called inactive in [1], in assay [2], in assay [3], in [4], in assay [5] and in [6]. For the same compound, the compound was classed as inactive in assay [7], in assay [8], in [9] and in assay [10].

`C=CC1(C)OC(=O)N(c2cc(Cl)cc(Cl)c2)C1=O` (centres undefined): the compound was called inactive in assay [1], in [2], in [3], in assay [4], in [5] and in assay [6]. Moreover, the call in assay [7], in assay [8], in assay [9] and in [10] was inactive.

Regarding `CC1=C(C(=O)Nc2ccccc2)SCCO1`, the compound was classed as inactive in assay [1], in assay [2], in assay [3], in [4], in assay [5] and in assay [6]. Further, the outcome in assay [7], in assay [8], in [9] and in [10] was inactive.

For the compound `CCCCNC(=O)n1c(NC(=O)OC)nc2ccccc21`, the outcome in [1], in assay [2], in assay [3], in assay [4], in [5] and in assay [6] was inactive. For the same compound, the outcome in assay [7], in assay [8], in assay [9] and in [10] was inactive.

On to `COC(=O)N(OC)c1ccccc1COc1ccn(-c2ccc(Cl)cc2)n1`, for which the compound was classed as inactive in assay [1], in assay [2], in [3], in [4], in assay [5] and in assay [6]. Moreover, the compound was classed as inactive in [8], in [9] and in assay [10]. Also, in assay [7], the AC50 is 1.47 µM (active).

In the case of `COP(N)(=O)SC` (centres undefined), the call in assay [1], in [2], in assay [3], in assay [4], in assay [5] and in assay [6] was inactive. Also, the compound was called inactive in [7], in assay [8], in assay [9] and in assay [10].
